Source: PubChem BioAssay
Only some compounds are listed: those with a hit (about 19% of all), similar ones and a draw of the others.
HT1080NT lethal = qHTS for induction of synthetic lethality in tumor cells producing 2HG: qHTS for the HT-1080-NT fibrosarcoma cell line | HT-1080-NT fibrosarcoma viability, CellTiter-Glo ATP luminescence, 48 h | Potency, µM (titrated, usually from 46.1 µM), without a hit: at the top dose activity, negative = less viability, usual class: cytotoxic | actives 1.6% (n = 360,000) | AID 686970, 2013;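 also: NT is the 2HG producing partner of a matched IDH1 knockdown line; potency is read from the fitted curve at half-maximal effect; 0% = DMSO-treated cells and -100% = media-only wells without cells; nearly all actives have a fitted effect of over 55% in size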
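A 48-hour cytotoxicity screen used HT-1080-NT cells plated 2 hours before compound delivery. ATP-based CellTiter-Glo luminescence measured viability, normalized to DMSO and no-cell controls.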
TDP1 cell noCPT = qHTS for Inhibitors of human tyrosyl-DNA phosphodiesterase 1 (TDP1): qHTS in cells in absence of CPT; DT40 Tdp1-/- hTDP1 cells, no CPT, ATP luminescence, 48 h; Potency, µM (series often up to 46.2 µM), for inactives: top-dose activity change, negative = growth inhibition, actives largely listed as inhibitors; actives 15% (n = 420,000); also: potency is read from the fitted curve at half-maximal effect; nearly all actives have a fitted effect of over 55% in size
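Cells were dispensed at 400 per well, compounds added by pin tool, plates incubated ≥48 hr at 37 °C, then CellTiter-Glo added for 30 min at room temperature before luminescence reading. Line: DT40 Tdp1-/- complemented with hTDP1; camptothecin omitted.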
IL-1B inflam inh = qHTS for Inhibitors of Inflammasome Signaling: IL-1-beta AlphaLISA Primary Screen. THP-1 LPS/ATP IL-1B secretion, AlphaLISA, 16 h; stronger effect = lower value. activity change, % at 57.5 µM. actives 4.7% (n = 360,000). AID 743279, 2014; in the data active = activity change below about -50%; inconclusive = mostly about -30% to -49%
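Secreted IL-1B measured by AlphaLISA bead assay after 16 h compound exposure of THP-1 cells; compounds (final up to 57.5 uM) added 1 h before LPS (250 ng/mL) and ATP (1.25 mM) stimulation; lower signal means less secretion.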
HT1080 IDH1KD tx = qHTS for induction of synthetic lethality in tumor cells producing 2HG: qHTS for the HT-1080-IDH1KD cell line. HT-1080 IDH1 knockdown viability, ATP luminescence, 48 h. Potency, µM (highest dose often 46.1 µM), for the others: at the highest dose activity, negative = toxicity, most hits filed as cytotoxic. actives 2% (n = 360,000). AID 686971, 2013;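 also: potency is read from the fitted curve at half-maximal effect; 0% = DMSO wells and -100% = cell-free medium wells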
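Assay cells: HT-1080 with IDH1 knockdown, 750 per well, RPMI/5% FBS. Exposure: 48 h at 37 °C following 2 h pre-incubation. Read: CellTiter-Glo luminescence; fitted concentration-response, curve class assigned.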
TDP1 cell CPT = qHTS for Inhibitors of human tyrosyl-DNA phosphodiesterase 1 (TDP1): qHTS in cells in presence of CPT | chicken DT40 Tdp1-/-;hTDP1 cells + 20 nM CPT, ATP luminescence, 48 h | Potency, µM (titrated, usually from 46.2 µM), without a hit: at the top dose activity change, negative = growth inhibition, hits mostly inhibitors | actives 12% (n = 420,000) | AID 686979, 2013; also: potency is read from the fitted curve at half-maximal effect; nearly all actives have a fitted effect of over 55% in size
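Cell growth measured by CellTiter-Glo luminescence after a minimum 48 h, 37 C compound exposure with 20 nM CPT in Tdp1-knockout DT40 cells stably expressing hTDP1, seeded 400/well; qHTS titration format.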
* hit, by the source's call; ? = inconclusive; · = no result shown; [ ] = another dose, or the depositor's remark. Unless noted, calls follow the shape of the dose curve; as a rule, active = well fitted curve in the direction sought with a large enough effect; inconclusive = small, poorly fitted or top-dose-only effect, or another doubt; inactive = no such curve, though single readings can be large; an effect the other way counts as inactive or inconclusive. Unless noted, % is scaled to controls: 0 for no effect and ±100 for the full control effect.

SMILES	HT1080NT lethal	TDP1 cell noCPT	IL-1B inflam inh	HT1080 IDH1KD tx	TDP1 cell CPT
COC(=O)c1ccc(N(CC(=O)NC2CCCCC2)C(=O)CNC(=O)c2ccco2)cc1	0%	-21%	10	2%	0%
COc1ccc(NC(=O)CCCN2C(=O)CCn3nc(-c4cn(C)c5ccccc45)cc32)cc1	·	18µM*	·	·	23µM*
O=C(NCc1ccccc1Cl)C1CCCN(c2ncnc3c2nc2n3CCCCC2)C1 (stereo unspecified)	-15%	?	-20	8%	?
COc1ccc(-n2nnnc2C2CCN(S(=O)(=O)c3ccc(NC(C)=O)cc3)CC2)cc1	·	4.6µM*	·	·	5.8µM*
Cc1ccc(C(c2nnnn2Cc2ccccc2)N2CCN(Cc3ccccc3)CC2)cc1 (stereo unspecified)	-23%	16µM*	?	?	?
Cc1cc2c(cc1S(=O)(=O)N1CCN(c3cccc(C)c3C)CC1)OCC(=O)N2	2%	-23%	-10	-11%	-19%
Cc1cccc(N2CCN(C(=O)c3c4c(nc5ccccc35)C(=O)N(C3CCCCC3)C4)CC2)c1C	·	5.8µM*	·	·	7.3µM*
Cn1c(-c2ccc(F)cc2)cnc1NCc1ccccc1F	1%	23µM*	-7	0%	-28%
CN(C)CCCC(C)(O)C(Cc1ccccc1)c1ccccc1 (stereo unspecified)	-14%	21µM*	-17	-9%	?
COc1ccccc1CN1CCOc2ccc(C(C)(O)COc3ccccc3)cc2C1 (stereo unspecified)	·	-26%	·	·	10%[9.04 µM]
CCOC(=O)c1ccc(NC(=S)N(CCN2CCCCCC2)Cc2cccs2)cc1	6%	15µM*	-3	4%	?
Cc1ccc(OC(C)C(=O)Nc2ccccc2C(=O)N2CCN(C)CC2)cc1 (stereo unspecified)	-1%	-18%	-12	-4%	-7%
O=C(NCc1ccccc1)c1ccc2c(c1)N(Cc1cccc(Cl)c1)C(=O)c1ccccc1S2(=O)=O	·	4%	·	·	?
CCOC(=O)c1sc(N(Cc2ccccc2)C(=O)CSc2nnc(C3CC3)n2N)nc1C	-5%	?	-14	?	?
CCOc1ccccc1CNCc1ccc(C(=O)O)cc1	10%	-11%	-4	6%	-2%
Cc1ccc(C(=O)NCCc2nnc3ccc(SCC(=O)Nc4ccccc4F)nn23)cc1	0%	-20%	-11	-6%	-19%
Cc1ccc(C(=O)Nc2cc(C(F)(F)F)ccc2N2CCCCC2)cc1[N+](=O)[O-]	9%	21µM*	-18	4%	18µM*
N#C/C(C(=O)NCc1ccccc1)=C1/SC(Cc2ccc(Cl)cc2)C(=O)N1c1ccccc1 (stereo unspecified)	-12%	3%	-4	1%	-11%
O=C(CSc1nc2ccccc2nc1N1CCCCC1)N1CCN(c2ccccc2)CC1	-18%	?	-21	-7%	21µM*
COc1ccc(Oc2ccc(/C=C/C(=O)c3cccc(OC)c3)cc2[N+](=O)[O-])cc1	?	7.3µM*	-4	?	7.3µM*
CNc1nc(-c2ccc3c(c2)CCN3C(=O)c2ccc(F)cc2)cs1	-8%	?	-7	-4%	?
CN(NC(=O)c1cccc(Cl)c1)c1nc(-c2ccccc2)nnc1C(F)(F)F	-21%	12µM*	19	-25%	18µM*
S=c1nc2ccccc2c2nc(-c3ccccc3Cl)[nH]n12	-10%	3.7µM*	36	1%	3.3µM*
O=C(NCC(c1ccc2c(c1)OCO2)N1CCN(c2ccccc2)CC1)c1ccccc1F (stereo unspecified)	·	12µM*	·	·	7.3µM*
COc1ccccc1/C(O)=C(\C#N)c1nc2ccccc2[nH]1	5%	-28%	20	-3%	8%
SMILES	HT1080NT lethal	TDP1 cell noCPT	IL-1B inflam inh	HT1080 IDH1KD tx	TDP1 cell CPT
CCc1nc2ccc(C(=O)N(C)CCCN(C)C)cn2c1N(C)Cc1cc2ccccc2s1	18µM*	21µM*	-9	16µM*	?
COc1ccc2nc(NC(=O)c3ccc(F)cc3)sc2c1	-16%	-17%	-26	?	3%
COc1ccc(-c2ccc(C3C(C#N)=C(N)Oc4n[nH]c(C)c43)o2)cc1 (stereo unspecified)	?	21µM*	-3	?	21µM*
O=C(CSc1nnc(C2CC2)n1CC1CCCO1)Nc1ccccc1Cl (stereo unspecified)	-8%	3%	-3	2%	2%
CC(=C/c1ccccc1)/C=N/N1CCN(Cc2ccc(C)cc2)CC1	10%	-6%	-15	3%	-1%
CCN(CC)CCN(C(=O)/C=C/c1cccs1)c1nc2ccc(C)cc2s1	-6%	6.5µM*	5	?	?
O=c1c2cnn(-c3ccccc3)c2nc(-c2cccs2)n1-c1cccc(Cl)c1	3%	9.2µM*	-2	0%	15µM*
COc1ccccc1OCCn1c(CO)nc2ccccc21	13%	?	-10	1%	-27%
CCOc1ccccc1C(=O)NC(C)CCc1ccccc1 (stereo unspecified)	13%	16µM*	13	8%	?
C#CCOCCOCCOCCNc1nc(N2CCN(C(=O)C(Cc3cc4ccccc4[nH]3)n3cc(C(N)C(C)CC)nn3)CC2)nc(N2CCN(C(=O)C(Cc3cc4ccccc4[nH]3)n3cc(C(N)C(C)CC)nn3)CC2)n1 (stereo unspecified)	-1%	?	-27	-3%	16µM*
CCC(C)OC(=O)/C(C#N)=C\c1ccc(-c2cccc(C(F)(F)F)c2)o1 (stereo unspecified)	·	?	·	·	-26%
COc1ccc(-c2csc(C(O)c3ccc(F)cc3)n2)cc1 (stereo unspecified)	?	?	19	?	?
COc1ccccc1Cn1c(=O)c2ccccc2n2c(SCc3csc(C)n3)nnc12	0%	?	-55*	7%	?
CCOC(=O)C1CCN(C(=O)CSc2ccc(Br)cc2)CC1	4%	-23%	11	2%	11%
CCOC(=O)C1=C(c2ccccc2)NC(N)=NC1c1ccc(OCc2ccc(Cl)cc2)c(OC)c1 (stereo unspecified)	6%	?	?	-6%	23µM*
